Measured values: PubChem BioAssay AID1159580 (chemical genetic matrix, 2015)
Screen size: about 5,500 compounds; about 2,000 (36%) were called active. Inconclusive results (about 18%) are left out. No stated cut-off is given here; in the data, active means normalized growth mostly below about 0.91 (no sharp cut-off); inconclusive means no clear call, values can overlap the other calls; inactive means mostly above about 0.92. The list shows a part of the results.

Experiment: chemical genetic growth profiling, strain panel (AID 1159580);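 further: tested at 20 µM; growth read once vehicle control cultures reached saturation at 30 °C; 1 = growth at the plate median or of vehicle wells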
Settings: S. cerevisiae deletion strains, growth OD

Measured: normalized growth

C=C1C2CC[C@@]3(C)[C@H](c4ccoc4)OC(=O)C[C@]13O[C@H]1CC(=O)C(C)(C)[C@H](C(OC(C)=O)C(=O)OC)[C@@]21C (stereo not given in full)
inactive: locus YAL021C, strain ccr4, stronger effect = lower value 1 | locus YAL026C, strain drs2, stronger effect = lower value 1.03 | locus YAL030W, strain snc1, stronger effect = lower value 1 | locus YBL061C, strain skt5, stronger effect = lower value 1.02 | locus YBR009C, strain hhf1, stronger effect = lower value 1.02 | locus YBR021W, strain FUR4, stronger effect = lower value 0.999 | locus YBR023C, strain chs3, stronger effect = lower value 0.998 | locus YBR171W, strain sec66, stronger effect = lower value 1.02 | locus YBR229C, strain ROT2, stronger effect = lower value 0.994 | locus YBR231C, strain swc5, stronger effect = lower value 1.04 | locus YBR279W, strain paf1, stronger effect = lower value 1.01 | locus YCL011C, strain gbp2, stronger effect = lower value 0.993 | locus YCL016C, strain dcc1, stronger effect = lower value 0.983 | locus YCL029C, strain bik1, stronger effect = lower value 1 | locus YCL069W, strain vba3, stronger effect = lower value 1 | locus YCR088W, strain abp1, stronger effect = lower value 1.01 | locus YDL005C, strain med2, stronger effect = lower value 1.01 | locus YDL035C, strain GPR1, stronger effect = lower value 0.978 | locus YDL040C, strain nat1, stronger effect = lower value 1 | locus YDL074C, strain BRE1, stronger effect = lower value 1.01 | locus YDL101C, strain DUN1, stronger effect = lower value 1.01 | locus YDL185W, strain tfp1, stronger effect = lower value 1.01 | locus YDL192W, strain arf1, stronger effect = lower value 0.998 | locus YDR001C, strain nth1, stronger effect = lower value 1.02 | locus YDR069C, strain doa4, stronger effect = lower value 1.03 | locus YDR101C, strain arx1, stronger effect = lower value 0.978 | locus YDR137W, strain rgp1, stronger effect = lower value 0.872 | locus YDR150W, strain NUM1, stronger effect = lower value 0.985 | locus YDR159W, strain sac3, stronger effect = lower value 1.05 | locus YDR162C, strain NBP2, stronger effect = lower value 0.985 | locus YDR195W, strain ref2 1.02 | locus YDR297W, strain sur2, stronger effect = lower value 1.02 | locus YDR318W, strain mcm21, stronger effect = lower value 1.01 | locus YDR334W, strain swr1, stronger effect = lower value 1.01 | locus YDR335W, strain msn5, stronger effect = lower value 1.01 | locus YDR388W, stronger effect = lower value 1.01 | locus YDR392W, strain spt3, stronger effect = lower value 0.922 | locus YDR502C, strain sam2, stronger effect = lower value 1.02 | locus YEL003W, strain gim4, stronger effect = lower value 1.03 | locus YEL037C, strain rad23, stronger effect = lower value 1.01 | locus YEL061C, strain CIN8 (second series), stronger effect = lower value 1.01 | locus YEL061C, strain CIN8, stronger effect = lower value 0.99 | locus YER015W, strain faa2, stronger effect = lower value 1 | locus YER016W, strain bim1, stronger effect = lower value 1.01 | locus YER110C, stronger effect = lower value 1.01 | locus YER111C, strain swi4, stronger effect = lower value 1.02 | locus YER155C, strain BEM2 (second series), stronger effect = lower value 1.06 | locus YER155C, strain BEM2, stronger effect = lower value 1.02 | locus YER167W, strain BCK2, stronger effect = lower value 1 | locus YFR010W, strain ubp6, stronger effect = lower value 1.04 | locus YGL078C, strain dbp3, stronger effect = lower value 1.01 | locus YGL086W, strain mad1, stronger effect = lower value 0.987 | locus YGL167C, strain pmr1, stronger effect = lower value 1.01 | locus YGL173C, strain kem1, stronger effect = lower value 1.03 | locus YGL227W, strain vid30, stronger effect = lower value 1.01 | locus YGL240W, strain doc1, stronger effect = lower value 1.03 | locus YGL248W, strain PDE1, stronger effect = lower value 1.01 | locus YGL253W, strain hxk2, stronger effect = lower value 0.99 | locus YGR135W, strain pre9, stronger effect = lower value 1.05 | locus YGR252W, strain gcn5, stronger effect = lower value 1.02 | locus YHR013C, strain ard1, stronger effect = lower value 0.983 | locus YHR027C, strain rpn1, stronger effect = lower value 1.02 | locus YHR079C, strain IRE1 (second series), stronger effect = lower value 0.997 | locus YHR094C, strain hxt1, stronger effect = lower value 1.01 | locus YHR129C, strain ARP1, stronger effect = lower value 1.01 | locus YHR142W, strain chs7, stronger effect = lower value 0.977 | locus YHR200W, strain rpn10, stronger effect = lower value 1.01 | locus YIL066C, strain RNR3, stronger effect = lower value 0.976 | locus YIL073C, strain SPO22, stronger effect = lower value 1.01 | locus YIL125W, strain kgd1, stronger effect = lower value 0.994 | locus YIR030C, strain dcg1, stronger effect = lower value 0.997 | locus YJL092W, strain hpr5, stronger effect = lower value 1.02 | locus YJL095W, strain BCK1 (second series), stronger effect = lower value 1.02 | locus YJL095W, strain BCK1, stronger effect = lower value 1.04 | locus YJL115W, strain asf1, stronger effect = lower value 1.01 | locus YJL129C, strain trk1, stronger effect = lower value 1 | locus YJL134W, strain LCB3, stronger effect = lower value 0.998 | locus YJL154C, strain vps35, stronger effect = lower value 1.01 | locus YJL164C, strain tpk1, stronger effect = lower value 0.995 | locus YJL166W, strain qcr8, stronger effect = lower value 1.03 | locus YJL168C, strain set2, stronger effect = lower value 1 | locus YJL187C, strain SWE1 (second series), stronger effect = lower value 1.03 | locus YJL187C, strain SWE1, stronger effect = lower value 1 | locus YKL009W, strain mrt4, stronger effect = lower value 0.983 | locus YKL068W, stronger effect = lower value 1 | locus YKL085W, strain MDH1 (second series), stronger effect = lower value 0.981 | locus YKL085W, strain MDH1, stronger effect = lower value 0.981 | locus YKL160W, strain elf1, stronger effect = lower value 0.976 | locus YKR001C, strain vps1, stronger effect = lower value 0.995 | locus YKR026C, strain gcn3, stronger effect = lower value 1.01 | locus YKR091W, strain srl3, stronger effect = lower value 1 | locus YLL001W, strain dnm1, stronger effect = lower value 0.992 | locus YLL026W, stronger effect = lower value 1 | locus YLL041C, strain sdh2, stronger effect = lower value 1.01 | locus YLR027C, strain aat2, stronger effect = lower value 1.02 | locus YLR039C, strain RIC1, stronger effect = lower value 0.917 | locus YLR058C, strain SHM2, stronger effect = lower value 1.01 | locus YLR102C, strain apc9, stronger effect = lower value 1 | locus YLR221C, strain rsa3, stronger effect = lower value 1.04 | locus YLR258W, strain gsy2, stronger effect = lower value 1.02 | locus YLR262C, strain YPT6 (second series), stronger effect = lower value 0.892 | locus YLR268W, strain sec22, stronger effect = lower value 0.987 | locus YLR320W, strain mms22, stronger effect = lower value 1.03 | locus YLR342W, strain FKS1 (second series), stronger effect = lower value 0.978 | locus YLR342W, strain FKS1, stronger effect = lower value 1 | locus YLR357W, strain rsc2, stronger effect = lower value 1.02 | locus YLR370C, strain arc18, stronger effect = lower value 0.998 | locus YLR371W, strain rom2, stronger effect = lower value 1 | locus YLR384C, strain iki3, stronger effect = lower value 1.03 | locus YLR418C, strain cdc73, stronger effect = lower value 1.01 | locus YML016C, strain PPZ1, stronger effect = lower value 1 | locus YML032C, strain rad52, stronger effect = lower value 1.01 | locus YML120C, strain ndi1, stronger effect = lower value 1.01 | locus YML124C, strain tub3, stronger effect = lower value 1 | locus YMR058W, strain fet3, stronger effect = lower value 1.03 | locus YMR078C, strain ctf18, stronger effect = lower value 1.01 | locus YMR125W, strain sto1, stronger effect = lower value 0.996 | locus YMR129W, stronger effect = lower value 1.01 | locus YMR205C, strain PFK2, stronger effect = lower value 0.992 | locus YMR223W, strain ubp8, stronger effect = lower value 1.01 | locus YMR231W, strain pep5, stronger effect = lower value 1.01 | locus YMR307W, strain GAS1, stronger effect = lower value 0.996 | locus YNL067W, strain RPL9B, stronger effect = lower value 1.03 | locus YNL071W, strain lat1, stronger effect = lower value 0.993 | locus YNL209W, strain ssb2, stronger effect = lower value 0.993 | locus YNL233W, strain BNI4, stronger effect = lower value 1.01 | locus YNL248C, strain rpa49, stronger effect = lower value 1.04 | locus YNL250W, strain rad50, stronger effect = lower value 1.03 | locus YNL271C, strain bni1, stronger effect = lower value 1 | locus YNL298W, strain CLA4, stronger effect = lower value 1.01 | locus YNL307C, strain MCK1, stronger effect = lower value 1.01 | locus YNL322C, strain KRE1 (second series), stronger effect = lower value 1.02 | locus YNR049C, strain mso1, stronger effect = lower value 1.01 | locus YNR052C, strain pop2, stronger effect = lower value 1.02 | locus YOL006C, strain TOP1, stronger effect = lower value 0.972 | locus YOL012C, strain htz1 0.586 | locus YOL147C, strain pex11, stronger effect = lower value 1 | locus YOR001W, strain rrp6, stronger effect = lower value 1.04 | locus YOR061W, strain CKA2, stronger effect = lower value 0.997 | locus YOR069W, strain VPS5, stronger effect = lower value 1 | locus YOR070C, strain gyp1, stronger effect = lower value 1.03 | locus YOR080W, strain dia2, stronger effect = lower value 1.01 | locus YOR083W, strain WHI5, stronger effect = lower value 0.978 | locus YOR106W, strain vam3, stronger effect = lower value 0.958 | locus YOR136W, strain idh2, stronger effect = lower value 0.997 | locus YOR144C, strain elg1, stronger effect = lower value 1 | locus YOR184W, strain ser1, stronger effect = lower value 0.972 | locus YOR265W, strain rbl2, stronger effect = lower value 0.996 | locus YOR270C, strain vph1, stronger effect = lower value 0.904 | locus YOR290C, strain snf2, stronger effect = lower value 0.95 | locus YOR316C, strain cot1, stronger effect = lower value 1 | locus YPL051W, strain arl3, stronger effect = lower value 1.01 | locus YPL078C, strain atp4, stronger effect = lower value 0.958 | locus YPL106C, strain sse1, stronger effect = lower value 1.04 | locus YPL240C, strain hsp82, stronger effect = lower value 1.01 | locus YPR119W, strain clb2, stronger effect = lower value 1.01 | locus YPR141C, strain kar3, stronger effect = lower value 1 | locus YPR163C, strain tif3, stronger effect = lower value 1.01 | locus YPR167C, strain met16, stronger effect = lower value 0.999 | strain wtn01, stronger effect = lower value 0.993
